According to the supplement of paper PMC4894684:
Where a name gives a salt, the structure may show the parent alone. ± gives the standard deviation of the averaged measurements.

Tested on: Toxoplasma gondii RH (in HFF)
Test: parasite growth relative to the screen mean (all compounds = 100%); higher = less inhibition of parasite growth
Settings: 5 µM; 72 h; oxygen 21 %
In short: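 Values give growth relative to the screen mean. The screen mean (all compounds) is set at 100%, and two screens were averaged. Compounds at 5 µM final were placed on confluent human foreskin fibroblasts, which were infected within 2 h with RH β-Gal–GFP Toxoplasma (MOI 1:5) and kept 72 h at 21% O2 before a CPRG β-Gal readout against in-plate standard curves.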

Row | SMILES | parasite growth
1 | C=C1/C(=C\C=C2/CCC[C@]3(C)[C@@H]([C@H](C)/C=C/[C@@H](O)C4CC4)CC[C@@H]23)C[C@@H](O)C[C@@H]1O [Calcipotriol] | 81.2 ± 8.2%
2 | CCCNC(=O)N1N=C(c2ccc(N)cc2)c2cc3c(cc2C1C)OCO3 (stereo not drawn) | 99.9 ± 32%
3 | CN(C)CCCn1cc(C2=C(c3c[nH]c4ccccc34)C(=O)NC2=O)c2ccccc21 | < 0%
4 | CCOC(=O)C1=C(C)NC(C)=C(C(=O)OC)C1c1cccc([N+](=O)[O-])c1 (stereo not drawn) [Nitrendipine] | 118 ± 5.5%
5 | N[C@@H](Cc1cc(CP(=O)(O)O)cc(-c2ccccc2Cl)c1)C(=O)O | 122 ± 6.2%
6 | CC(O)(C(=O)Nc1ccc(S(=O)(=O)c2ccccc2)cc1)C(F)(F)F (stereo not drawn) | 59.3 ± 19%
7 | O=C1c2ccccc2S(=O)(=O)N1CCCCN1CCN(c2ncccn2)CC1 [Ipsapirone] | 160 ± 46%
8 | CC(C(O)c1ccc(O)cc1)N1CCC(Cc2ccccc2)CC1 (stereo not drawn) [Ifenprodil hemitartrate] | 116 ± 4.3%
9 | CCn1c(=O)n(C2=C(CO)CN(CC3CCCCCCC3)CC2)c2ccccc21 | 174 ± 19%
10 | CC(C)NCC(O)COc1ccc(CC(N)=O)cc1 (racemic) [(RS)-Atenolol] | 103 ± 7.6%
11 | C[S+]([O-])c1ccc(-c2nc(-c3ccc(F)cc3)c(-c3ccncc3)[nH]2)cc1 (stereo not drawn) | 8.46 ± 12%
12 | COc1cc(-c2ccc(=O)[nH]n2)ccc1OC(F)F [Zardaverine] | 103 ± 8.7%
13 | COc1cc2c(cc1O)CC[C@@H]1[C@@H]2CC[C@]2(C)[C@@H](O)CC[C@@H]12 [2-Methoxyestradiol] | 174 ± 46%
14 | COc1cccc(-c2cc(=O)c3ccccc3o2)c1N | 93.9 ± 37%
15 | CCOC(=O)C1=C[C@]2(CC)CCCN3CCc4c(n1c1ccccc41)[C@@H]32 [Vinpocetine] | 121 ± 10%
16 | COc1cc(C(=O)OCCCN2CCCN(CCCOC(=O)c3cc(OC)c(OC)c(OC)c3)CC2)cc(OC)c1OC [Dilazep dihydrochloride] | 54.3 ± 11%
17 | CCN(CC)CCCC(C)Nc1nc(C)cc(Nc2ccc3nc(C)cc(N)c3c2)n1 (stereo not drawn) | 127 ± 2.7%
18 | Nc1c(S(=O)(=O)O)cc(Nc2cccc3ccccc23)c2c1C(=O)c1ccccc1C2=O | 172 ± 11%
19 | C[C@H](NC(=O)c1sccc1OCc1ccc(Cl)cc1)c1ccccc1 | 38.7 ± 22%

Row | SMILES | parasite growth
20 | N[C@@H](CS(=O)O)C(=O)O [L-Cysteinesulfinic acid] | 61 ± 6.7%
21 | COc1ccccc1N1CCN(CC(O)COc2cccc3ccccc23)CC1 (stereo not drawn) [Naftopidil hydrochloride] | 118.7 ± 0.3%
22 | CC(=O)N1CCN(C)CC1 [1-Acetyl-4-methylpiperazine hydrochloride] | 109 ± 40%
23 | COc1ccc(CCN(C)CCc2ccc(OC)c(OC)c2)cc1OC [YS-035 hydrochloride] | 136 ± 23%
24 | COc1cccc(/C=N/N=C/c2cccc(OC)c2)c1 | 135 ± 4.2%
25 | CC1CCN(CC[C@H]2CCCN2S(=O)(=O)c2cccc(O)c2)CC1 | 120 ± 15%
26 | CCn1c(=O)[nH]c2ccccc21 | 67.92 ± 0.3%
27 | COC(=O)C1=C(C)NC(C)=C([N+](=O)[O-])[C@H]1c1ccccc1C(F)(F)F | 153 ± 8.1%
28 | Cc1cccc(C#Cc2ccccc2)n1 [MPEP hydrochloride] | 101 ± 37%
29 | CCCC(=O)Nc1ncnc2c1ncn2[C@@H]1O[C@@H]2COP(=O)(O)O[C@H]2[C@H]1OC(=O)CCC [Dibutyryl-cAMP, sodium salt] | 125 ± 23%
30 | CCc1ccc2c(-c3cccc(Cl)c3)nc(=O)n(CC)c2n1 | 152 ± 17%
31 | CC(C)NCC(O)c1ccc(NS(C)(=O)=O)cc1 (stereo not drawn) [Sotalol hydrochloride] | 108 ± 6.9%
32 | Cn1ccc2cc3c(cc21)CCN3C(=O)Nc1cccnc1 | 121 ± 17%
33 | O=C(c1ccc(F)cc1)C1CCN(CCCCc2ccccc2)CC1 [4-(4-Fluorobenzoyl)-1-(4-phenylbutyl)-piperidine oxalate] | 110 ± 7.6%
34 | CN1CCN2c3ccccc3Cc3ccccc3C2C1 (stereo not drawn) [Mianserin hydrochloride] | 154 ± 39%
35 | C=CC(=O)c1ccc2ccccc2c1 | 70.4 ± 7.8%
36 | N#Cc1ccc(NCCNCC(=O)N2CCC[C@H]2C#N)nc1 [NVP DPP 728 dihydrochloride] | 81.5 ± 3.9%
37 | O=C(O)Cn1c(C(=O)Nc2nc(-c3ccccc3Cl)cs2)cc2ccccc21 | 133 ± 2.8%
38 | CCc1c2c(nc3ccc(OC(=O)N4CCC(N5CCCCC5)CC4)cc13)-c1cc3c(c(=O)n1C2)COC(=O)[C@]3(O)CC | 59.8 ± 11%
